Assay results published in PubChem BioAssay (Tox21).
Values joined by “and” are separate entries in the source; they are usually repeats but may differ in a detail not shown here. Equal values may be shown once. Inconclusive results are not listed. Entries that show only a call come without a potency. A structure can be active in one record and inactive in another. Active and inactive are the calls of the source. Calls come from the whole dose curve; as a rule, active = well fitted curve in the direction sought with a large enough effect in the repeat runs; inconclusive = weak or mixed curves; inactive = no such curve, though single readings can be large; an effect the other way counts as inactive or inconclusive.

Legend:
[1] = Human pregnane X receptor (PXR) small molecule agonists, qHTS cell viability counter screen (AID 1346977); note: nearly all actives have a fitted effect of over 50% in size; note: potency is the fitted concentration of half-maximal effect
Outline: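 PXR-Luc HepG2 cells (2,000/well, 5% charcoal-stripped FBS) preincubated 5 hr, then exposed to compounds 24 hr at 37 C. Viability read in the same wells by CellTiter-Fluor fluorescence, reagent added at 23 hr, 1 hr incubation.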

[2] = Caspase-3/7 induction in HepG2 cells by small molecules, qHTS assay (AID 1346978); note: nearly all actives have a fitted effect of over 15% in size; note: potency is the fitted concentration of half-maximal effect
Outline: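 Wild-type HepG2 cells (2,000/well) were settled 5 h at 37 C, 5% CO2, then exposed to compounds in DMSO for 17 h. Caspase-3/7 activity was read by luminescence 30 min after adding Caspase-Glo 3/7 reagent at room temperature.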

[3] = Caspase-3/7 induction in CHO-K1 cells by small molecules, qHTS cell viability counter screen (AID 1346979); note: nearly all actives have a fitted effect of over 35% in size; note: potency is the fitted concentration of half-maximal effect
Outline: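 Wild-type CHO-K1 cells (1,500/well) treated with compound after 5 h plating; after 16 h at 37C, viability read as CellTiter-Fluor fluorescence following 1 h reagent incubation, in the same wells as the caspase read.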

[4] = Caspase-3/7 induction in CHO-K1 cells by small molecules, qHTS assay (AID 1346980); note: nearly all actives have a fitted effect of over 15% in size
Outline: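 Wild-type cells were seeded at 1,500 per well and settled 5 hr at 37 C, 5% CO2, then exposed to DMSO-dissolved compounds for 17 hr. Caspase-Glo 3/7 reagent was added, and luminescence was read after 30min at room temperature.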

[5] = Caspase-3/7 induction in HepG2 cells by small molecules, qHTS cell viability counter screen (AID 1346981); note: series mostly up to about 92 µM; nearly all actives have a fitted effect of over 30% in size
Outline: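 Counter screen for cytotoxicity: HepG2 exposed 16 hr to compounds, then CellTiter-Fluor viability signal (fluorescence, 1 hr reagent incubation).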

[6] = target: Nuclear receptor subfamily 1 group I member 2 (Homo sapiens) (UniProt O75469); assay: Human pregnane X receptor (PXR) small molecule agonists, qHTS assay (AID 1346982); note: nearly all actives have a fitted effect of over 35% in size; note: potency is the fitted concentration of half-maximal effect
Outline: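 Luminescence (ONE-Glo, 30 min RT) after 24 hr compound exposure of PXR-Luc HepG2 cells; cells rested 5 hr post-plating in 5% charcoal-stripped FBS medium.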

[7] = target: Cytochrome P450 2D6 (Homo sapiens) (UniProt P10635); assay: Cytochrome P450 Family 2 Subfamily D Member 6 (CYP2D6) small molecule antagonists: luciferase reporter qHTS assay (AID 1671196); note: nearly all actives have a fitted effect of over 50% in size; note: potency is the fitted concentration of half-maximal effect
Outline: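 Inhibition of CYP2D6 was gauged by loss of luminescence, since light produced tracks the luciferin generated from a proluciferin substrate. A 10 min room-temperature preincubation preceded 1 h NADPH-supported turnover.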

[8] = target: Nuclear receptor subfamily 1 group I member 2 (Rattus norvegicus) (UniProt Q9R1A7); assay: Rat pregnane X receptor (rPXR) activation by small molecules, qHTS assay (AID 1346983); conditions: rPXR luciferase reporter cells, One-Glo luminescence, 24 h; max activation: stronger effect = higher value; note: nearly all actives have a fitted effect of over 20% in size
Outline: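 Cell-based rPXR luciferase reporter assay, 2,000 cells per well, rested 5hr at 37 C before compound addition in DMSO, then 24 hr at 37 C. One-Glo reagent was added and luminescence read after 30 min at room temperature.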

[9] = target: Nuclear receptor subfamily 1 group I member 2 (Homo sapiens) (UniProt O75469); assay: CYP3A4 induction through human pregnane X receptor (PXR) by small molecules, qHTS assay (AID 1346984); note: nearly all actives have a fitted effect of over 40% in size
Outline: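 DPX-2 reporter cells; 24h cpd, 37C; Luciferin-IPA 3uM final x3h; One-Glo 30 min RT; lumi read.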

[10] = target: Nuclear receptor subfamily 1 group I member 2 (Homo sapiens) (UniProt O75469); assay: Human pregnane X receptor (PXR) activation by small molecules, qHTS assay (AID 1346985); note: nearly all actives have a fitted effect of over 40% in size
Outline: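 DPX-2 cells (HepG2 co-transfected with a PXR response element and a CYP3A4-promoter luciferase construct) were seeded at 2,000 per well, rested 5 hr at 37C, then exposed to DMSO-dissolved compounds for 24 hr. Activation was read as luciferase luminescence.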

Chain of Cytochrome P450 2D6 (Homo sapiens) (P10635 whole entry, looked up): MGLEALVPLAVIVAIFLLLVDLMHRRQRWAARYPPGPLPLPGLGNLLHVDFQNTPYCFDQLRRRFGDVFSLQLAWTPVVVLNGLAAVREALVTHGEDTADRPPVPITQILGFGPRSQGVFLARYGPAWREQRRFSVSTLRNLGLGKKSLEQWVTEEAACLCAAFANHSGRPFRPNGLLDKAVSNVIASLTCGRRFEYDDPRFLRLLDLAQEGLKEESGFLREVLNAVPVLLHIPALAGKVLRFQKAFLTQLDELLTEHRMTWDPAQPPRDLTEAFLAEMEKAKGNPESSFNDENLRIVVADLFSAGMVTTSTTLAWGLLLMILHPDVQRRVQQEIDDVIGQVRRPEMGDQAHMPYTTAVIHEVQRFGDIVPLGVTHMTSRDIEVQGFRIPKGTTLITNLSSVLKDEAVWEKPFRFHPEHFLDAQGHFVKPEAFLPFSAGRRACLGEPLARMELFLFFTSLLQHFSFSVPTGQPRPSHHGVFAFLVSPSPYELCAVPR
Chain of Nuclear receptor subfamily 1 group I member 2 (Homo sapiens) (O75469 whole entry, looked up): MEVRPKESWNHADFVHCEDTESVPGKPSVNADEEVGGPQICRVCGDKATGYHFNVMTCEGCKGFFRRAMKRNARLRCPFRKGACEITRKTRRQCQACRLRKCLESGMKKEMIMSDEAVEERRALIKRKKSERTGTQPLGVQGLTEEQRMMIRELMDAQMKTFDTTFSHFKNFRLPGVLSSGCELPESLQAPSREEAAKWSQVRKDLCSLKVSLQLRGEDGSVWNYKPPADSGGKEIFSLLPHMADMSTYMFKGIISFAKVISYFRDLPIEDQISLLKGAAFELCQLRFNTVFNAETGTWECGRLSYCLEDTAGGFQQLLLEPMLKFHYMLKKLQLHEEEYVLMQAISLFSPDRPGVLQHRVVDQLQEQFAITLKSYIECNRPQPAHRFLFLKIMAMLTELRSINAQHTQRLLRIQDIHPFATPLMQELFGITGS
Chain of Nuclear receptor subfamily 1 group I member 2 (Rattus norvegicus) (Q9R1A7 whole entry, looked up): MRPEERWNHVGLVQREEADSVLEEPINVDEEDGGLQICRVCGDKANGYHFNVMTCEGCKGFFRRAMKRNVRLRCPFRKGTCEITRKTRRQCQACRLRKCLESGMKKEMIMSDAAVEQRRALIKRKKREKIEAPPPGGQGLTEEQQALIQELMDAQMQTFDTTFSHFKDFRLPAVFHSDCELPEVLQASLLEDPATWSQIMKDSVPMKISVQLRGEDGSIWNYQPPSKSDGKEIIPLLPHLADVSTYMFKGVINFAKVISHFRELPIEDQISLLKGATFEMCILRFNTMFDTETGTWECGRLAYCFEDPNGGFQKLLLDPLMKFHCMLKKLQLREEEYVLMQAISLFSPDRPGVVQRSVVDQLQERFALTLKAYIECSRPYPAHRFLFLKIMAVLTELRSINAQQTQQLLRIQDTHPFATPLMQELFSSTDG

SMILES	Potency [1]	Potency [2]	Potency [3]	outcome [4]	Potency [5]	Potency [6]	Potency [7]	max activation [8]	Potency [9]	Potency [10]
O=C1CCCCCN1	7.08 µM (active) and inactive	inactive	1.73 µM (active) and inactive	inactive	inactive	inactive	inactive			
COC(=O)C1CCC(C(=O)OC)CC1 (stereo unspecified)	inactive	inactive	inactive	inactive	inactive	inactive	inactive			
NC(=O)c1ccc([N+](=O)[O-])cc1Cl		inactive	inactive	inactive	inactive	inactive	inactive	2.53% (inactive)	inactive	inactive
Oc1cccc(O)c1		42 µM (active) and inactive	inactive	inactive	inactive	47.1 µM (active) and inactive	inactive	-3.43% (inactive)	inactive	inactive
N[C@@H](Cc1c[nH]c2ccccc12)C(=O)O	inactive	inactive	inactive	inactive	inactive	inactive	35.6 µM (active) and inactive			
c1ccc2[nH]c(-c3cscn3)nc2c1	inactive	inactive	inactive	inactive	inactive	30.8 µM (active) and 770 nM (active) and 6.68 µM (active)	39.9 µM (active) and 38.9 µM (active)			
NC(=O)N1c2ccccc2C=Cc2ccccc21	inactive	inactive	inactive	inactive	inactive	54.2 µM (active) and inactive	1.99 µM (active) and inactive			
O=C(OCc1ccccc1)c1ccccc1		inactive	inactive	inactive	inactive	inactive	inactive	0.688% (inactive)	inactive	inactive
Cn1cnc2c1c(=O)[nH]c(=O)n2C		inactive	inactive	inactive	inactive					
C#C[C@]1(O)CC[C@H]2[C@@H]3CCc4cc(O)ccc4[C@H]3CC[C@@]21C	inactive	21.5 µM (active) and inactive	54.1 µM (active) and 54.5 µM (active)	inactive	inactive		inactive	10.3% (inactive)		
CCOC(=O)C(C)(C)Oc1ccc(Cl)cc1		inactive	inactive	inactive	inactive	inactive				
NCCNc1cccc2ccccc12		inactive	66.9 µM (active) and inactive	inactive	inactive	inactive	5.02 µM (active) and 9.79 µM (active) and 12.3 µM (active)	-4.28% (inactive)		inactive
Nc1cccc(N)c1	inactive	inactive	inactive	inactive	inactive	54.4 µM (active) and inactive	39.8 µM (active) and 31.3 µM (active) and inactive			
Cc1cccc2ccccc12	inactive	inactive	inactive	inactive	inactive	inactive	inactive			
NC(=O)OCC(COC(N)=O)c1ccccc1	inactive	inactive	inactive	inactive	inactive	inactive	inactive			
COCC(C)N (stereo unspecified)	inactive	inactive	inactive	inactive	inactive	inactive	inactive			
Cc1cnc(NC(=O)C2=C(O)c3ccccc3S(=O)(=O)N2C)s1	inactive	inactive	61.3 µM (active) and inactive	inactive	inactive		inactive			
C1CNCCN1	inactive	inactive	44.6 µM (active) and inactive	inactive	inactive	inactive	32.6 µM (active) and inactive and 2.03 µM (active)			
CC(=O)Oc1ccccc1C(=O)O	inactive	inactive	inactive	inactive	inactive	inactive	inactive			
O=c1cc[nH]c(=O)[nH]1		inactive	inactive	inactive	inactive	inactive	inactive	-0.198% (inactive)	inactive	inactive
COc1cc(C=O)ccc1O	inactive	inactive	inactive	inactive	inactive	inactive	inactive			
C[C@]12CC[C@@H]3c4ccc(O)cc4CC[C@H]3[C@@H]1CCC2=O		inactive	inactive	inactive	inactive					
CCCCOCCOCCOC(C)=O		inactive	inactive	inactive	inactive	inactive	inactive			
Cc1cccc(C)c1O		inactive	inactive	inactive	inactive	inactive	inactive			
